# Screen size: about 290,000 compounds; about 670 (0.23%) were called active. The entries come from a sample that favours actives as a whole. Values without a mark were called inactive.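 How the source made its calls: active means inhibition above a per-plate limit of that plate's mean compound inhibition plus 3 SD (cut at about 60% in these data); inactive means the rest.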
# Experiment: suppression of KLF5 promoter-driven luciferase – DLD-1 cells, luminescence, primary screen (AID 1700);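 further: 0% = DMSO wells and 100% = LY294002 at 200 µM; higher means less KLF5 promoter-driven luciferase light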
# Details: DLD-1 KLF5 promoter-luciferase reporter, at 5 µM, active compounds read high
row,Compound,inhibition
1,COc1ccc(C(C)NC(=S)NC2CCCCC2)cc1OC (configuration not stated),-29.8%
2,CCOC(=O)c1sc(/N=C/Nc2nc(C)c(C(=O)OCC)s2)nc1C,6.72%
3,Nc1nc(SCC(=O)Nc2cc(C(F)(F)F)ccc2Cl)[nH]c(=O)c1NC(=O)c1ccco1,-9.6%
4,C=CCn1c(=O)c(C(=O)NCc2ccc3c(c2)OCO3)c(O)c2ccccc21,-23.1%
5,COc1cccc(N(CC(=O)NC2CCCCCC2)S(=O)(=O)c2ccccc2)c1,-3.24%
6,CCCCC(C(=O)NC(C)(C)C)N(Cc1ccccc1)C(=O)c1snc(C(N)=O)c1N (configuration not stated),-18.5%
7,CCOC(=O)N1CCN(S(=O)(=O)c2ccc(-n3cnnn3)cc2)CC1,-18.3%
8,CCOc1ccccc1CN1CCN(C2CCC2)CC1CCO (configuration not stated),12%
9,CC(NC(=O)c1cc2cc(Cl)ccc2oc1=N)c1ccccc1 (configuration not stated),-15.5%
10,CCNC(=O)CCc1nc(-c2ccc(C(C)(C)C)cc2)no1,61.9% (active)
11,COc1ccc(NCCc2ccccn2)cc1,-36.1%
12,CCOC(=O)C1CCN(C(=O)Cn2nc(C)c3c(C)n(-c4ccccc4)nc3c2=O)CC1,-39.7%
13,CCC(C(=O)NCc1cccnc1)n1nc(C)c2sc3ccccc3c2c1=O (configuration not stated),-24.5%
14,COc1ccc(OC)c(CCNC(=O)c2nn(C)c3c2CS(=O)(=O)c2ccccc2-3)c1,-12.5%
15,O=C(Nc1nonc1-c1ccc(Cl)cc1)c1ccco1,-1.44%
16,CCOc1ccccc1NC(=O)Cc1cccs1,4.44%
17,Cc1c(NC(=O)CSCc2ccccc2)cccc1C(=O)O,-44.3%
18,O=S(=O)(c1cc(Cl)ccc1Cl)N1CCN(Cc2ccco2)CC1,-4.75%
19,Cc1ccc(S(=O)(=O)N(C)CC(=O)NCCc2c[nH]c3ccccc23)cc1,-25.4%
20,COc1ccccc1C1C2=C(COC2=O)Nc2cc3c(cc21)OCO3 (configuration not stated),75.8% (active)
21,CCC(=O)N(CCc1ccccc1)Cc1cc2cc(C)ccc2[nH]c1=O,-35.9%
22,Cc1nnc(N/N=C/c2ccccn2)[nH]c1=O,2.56%
23,Cc1cc(=O)n2nc(N3CCC(C(=O)Nc4c(F)c(F)c(F)c(F)c4F)CC3)sc2n1,13.4%

row,Compound,inhibition
1,CC1CCCN(CC(=O)Nc2cc(Cl)ccc2Oc2ccccc2)C1 (configuration not stated),-4.36%
2,COc1ccccc1CNS(=O)(=O)c1ccc2c(c1)NC(=O)CS2,-51%
3,COc1ccccc1N1CCN(C(=O)c2cc(=O)c3cc(C)cc(C)c3o2)CC1,88.2% (active)
4,O=C(N/N=C1\CCSC1)c1cc(Cl)ccc1O,-24.9%
5,Cc1ccc2c(c1)N(S(=O)(=O)c1cc(-c3cc(C)no3)ccc1C)CCO2,-37.9%
6,COC(=O)c1cccc(C(=O)N2CCCC(Nc3ccc4c(c3)OCCO4)C2)c1 (configuration not stated),-10.2%
7,Cn1cc(S(=O)(=O)Nc2ccc(Cl)cc2Cl)c(=O)n(C)c1=O,-22.9%
8,Cc1ccc(O)c(CNc2nc3ccccc3[nH]2)c1,-87.9%
9,COc1ccc(CNc2nccs2)cc1,-8.32%
10,NC(=O)CN1CCCC1c1ccc2c(c1)OCCO2 (configuration not stated),-21.8%
11,C=CCn1c(SCc2ccc(C(=O)NCCO)cc2)nc2ccccc2c1=O,-13.8%
12,Cc1cc(Cl)c2oc(C(=O)N(C)C(C)c3ccccn3)c(C)c2c1 (configuration not stated),-79%
13,COC(=O)CNC(=O)c1ccccc1F,-16.9%
14,CCc1ccc(OCC2c3cc(OC)c(OC)cc3CCN2C(C)=O)cc1 (configuration not stated),-8.46%
15,COc1cccc(-c2cc(C(=O)N3CCN(c4ccccc4OC)CC3)no2)c1,-15.2%
16,Cc1ccc(-c2cc(=O)c3ccc(F)cc3[nH]2)cc1,9.96%
17,COc1cc2c(cc1OC)CN(C(=O)c1cc(=O)c3ccccc3o1)CC2,37.6%
18,O=C(NCCc1ccccc1)C(=O)NCC1OCCN1S(=O)(=O)c1cccs1 (configuration not stated),-36.9%
19,Cc1ccc(C2CC(=O)NC(SCC(=O)OCc3ccccc3)=C2C#N)o1 (configuration not stated),6.45%
20,Cc1ccc(O)c(NC(=O)c2cc(-c3ccco3)on2)c1,-124%
21,COc1ccc(S(=O)(=O)n2nc(C)c(S(=O)(=O)N3CCOCC3)c2C)cc1,-33.4%
22,COC(=O)c1ccc(COc2ccc(/C=C/C(=O)c3ccc(OC)c(CSCC(=O)O)c3)cc2OC)cc1,26.8%
23,COc1ccc(Cc2nnc(SCC(=O)Nc3ccc(C)c(C)c3)o2)cc1OC,-24.5%

row,Compound,inhibition
1,O=C(NCc1cc(F)cc(C(F)(F)F)c1)C1CCC(=O)N(C2CCCC2)C1 (configuration not stated),11.8%
2,CCCc1ccc(OCC(O)CN2CCN(CCO)CC2)cc1 (configuration not stated),7.32%
3,CN(NC(=O)c1ccccc1F)c1nc(C(F)(F)F)nc2ccccc12,68.7% (active)
4,COc1cc(C(=O)NC2CCN(Cc3ccccc3)CC2)cc(Cl)c1OC(C)C,0.72%
5,CCCCCCn1c(CN2CCCCC2)nc2c1c(=O)n(C)c(=O)n2C,0.95%
6,Cc1nn(C(C)C(=O)N2CCOCC2)c(=O)c2nn(-c3ccccc3)c(C)c12 (configuration not stated),-19%
7,O=C(N/N=C/c1sc(N2CCCCC2)nc1-c1cccs1)c1cccnc1,-30.2%
8,Cc1ccc2nc(-c3ccc(Br)cc3)cn2c1,48.8%
9,COc1cc(/C=C(\C#N)c2nc3ccccc3[nH]2)ccc1O,-74.6%
10,CCOc1ccc(Cn2nnc(C(=O)NCc3ccccc3)c2N)cc1,-14.8%
11,C[C@@H]1C[C@@H]2O[C@H]2/C=C\C=C\C(=O)Cc2c(Cl)c(O)cc(O)c2C(=O)O1,64.1% (active)
12,COc1ccccc1/C=N/N1CCN(Cc2ccccc2Cl)CC1,-27%
13,O=C(N/C(=C\c1ccc(O)cc1)C(=O)N1CCCCC1)c1ccccc1,-7.29%
14,Cc1ccc(C)c(N2CCN(C(=O)CCCn3c(=O)c4cccn4c4cccnc43)CC2)c1,5.08%
15,COc1ccc(Cc2nnc(N/N=C/c3ccccc3O)[nH]c2=O)cc1OC,102% (active)
16,COc1ccc2[nH]cc(CCN3C(=O)c4ccc(C(=O)O)cc4C3=O)c2c1,-177%
17,Cc1cccc(OCC(=O)Nc2ccc(NC(=O)c3ccco3)c(C)c2)c1,-14.3%
18,O=C(COc1ccc(Cl)cc1)NCCS(=O)(=O)N1CCN(c2ccc(F)cc2)CC1,-3.45%
19,CCOc1cc(C(=O)N2CCc3cc(OC)c(OC)cc3C2)ccc1OC(F)F,73.9% (active)
20,Oc1c(Cl)cc(Cl)c(Cl)c1Cc1c(O)c(Cl)cc(Cl)c1Cl,81% (active)
21,O=C(CN1CCC(O)(c2cccc(C(F)(F)F)c2)CC1)NCCc1ccccc1,-13%
22,O=c1[nH]cccc1-c1nc2ccccc2n1Cc1ccc(Cl)cc1,-29.9%
23,Cc1ccc(OCCCC(=O)Nc2ccc(S(=O)(=O)Nc3cc(C)nc(C)n3)cc2)cc1,0.85%

row,Compound,inhibition
1,CC[C@H]1CN2CCc3cc(OC)c(OC)cc3[C@@H]2C[C@@H]1C[C@H]1NCCc2cc(OC)c(OC)cc21,106% (active)
2,Cc1cccc(C(=O)NCCCN(C)CCCNC(=O)c2cccc(C)c2)c1,-59.8%
3,Cc1ccc(CSc2nsc(C)c2C#N)cc1,-19.4%
4,CCC(=O)Nc1ccc2nn(-c3ccc(F)cc3)nc2c1,-97%
5,COc1ccccc1N1CCN(C(=O)c2cc(=O)c3cc(C)ccc3o2)CC1,15.1%
6,O=C1CSc2ccc(S(=O)(=O)NCc3ccccc3)cc2N1,11.2%
7,COc1ccc(S(=O)(=O)Nc2ccc3c(c2)OCO3)cc1Cl,-5.73%
8,Cc1ccc(-c2cn3cc([N+](=O)[O-])ccc3n2)cc1,-2.85%
9,Cc1ccc(NC(=S)NCCc2ccc(Cl)cc2)c(C)c1,-19%
10,CS(=O)(=O)c1ccc2nnn(OCC(=O)Nc3cccc(C#N)c3)c2c1,-3.59%
11,CCOCCCNc1c(CC)c(C)c(C#N)c2nc3ccccc3n12,-21.6%
12,O=C(Nc1nc2ccc([N+](=O)[O-])cc2s1)c1ccc(S(=O)(=O)N2CCCc3ccccc32)cc1,-18.3%
13,Cc1cccc(NC(=O)C2CCN(C(=O)NC3CCCCC3)CC2)c1,-12.5%
14,O=C(N[C@@H](Cc1ccccc1)C(=O)OCc1ccccc1)c1nc[nH]c1C(=O)N[C@@H](Cc1ccccc1)C(=O)OCc1ccccc1,-14.8%
15,CC(=O)c1ccc(Oc2cc(C)nc(-n3nc(C)cc3C)n2)cc1,61.9% (active)
16,O=c1[nH]c(NCCO)nnc1Cc1ccc(Cl)cc1,-8.33%
17,CN(NC(=O)c1ccccc1)c1nc2ccccc2nc1C(F)(F)F,-18.5%
18,Cc1ccc2[nH]c(=O)c(CN(CC3COCCO3)C(=O)Nc3ccccc3C)cc2c1 (configuration not stated),18.1%
19,CCCCCCCCn1c2c(c(=N)c3c1CCC3)CCCC2,72.8% (active)
20,CCOC(=O)CSC1=C(C#N)C(c2sccc2C)CC(=O)N1 (configuration not stated),63.2% (active)
21,Cc1ccc2[nH]c(=O)c(CN(CCCN(C)C)C(=O)Nc3cccc(Cl)c3)cc2c1,109% (active)
22,Cc1ccc(-c2cc(=O)c3ccc(Cl)cc3[nH]2)cc1,-4.81%
23,CCc1ccc(/C=N/NC(=O)c2nnn(-c3nonc3N)c2CN2CCc3ccccc32)cc1,9.12%

# — PubChem BioAssay AID1700 (The Scripps Research Institute Molecular Screening Center, 2009)
